The first experiment deals with LHX3. Put plainly: pooled miR-30 sensor sort-seq; sequence = guide strand. Particulars: shRNA.
ATGAGGTAGAACTCGTCGCCCG yielded a sensor-assay potency score (higher = more potent) of -1.34.
In turn, TTTGGCAACAGACATCTGTGGG gave a sensor-assay potency score (higher = more potent) of -0.246.
On the same count and under the same terms, the value for TGCACTTGAGACACTTGCTGTG was -0.126; that for TTGGCAACAGACATCTGTGGGT was 0.209; that for TTGTCCGACTTGGAGCCGCCGC was -1.19.
The same measure, in the same setting: the same measure for TTTCATGTCTAGAAATAGCAGC: 0.283.
Regarding TTGCAGTAAACGCTCTCCCCTC, the sensor-assay potency score (higher = more potent) is -0.865.
As for TTGAGACACTTGCTGTGCCAGT, the sensor-assay potency score (higher = more potent) is -0.489.
Consider TAGGTCAGAACTGGGTCCGTTC, for which the sensor-assay potency score (higher = more potent) was -0.902.
In turn, TTGAAAAAGTCGTCCTTGCAGT gave a sensor-assay potency score (higher = more potent) of -0.456.
With TTGAAGTCTTGGAAAGAGCTGA, the sensor-assay potency score (higher = more potent) is 0.479.
For the sequence TTTGACTTACACACAGGCCAGC, the sensor-assay potency score (higher = more potent) was -0.684.

The next experiment deals with LHX9. Described as above. Particulars: shRNA.
Sequence TTCCTTCTGAATTTGGCTCGTG returned a sensor-assay potency score (higher = more potent) of 0.209.
The same measure, in the same setting: the same measure for TTGAGGTCCTTGGCATCCGGGT: -1.42; for TACAGTGATAGTGGGATTGGTC: -0.245; for TTTCTGGGCAAGCTGCTTGAGG: -0.927.
Consider TTCTGAATTTGGCTCGTGCGTT, for which the sensor-assay potency score (higher = more potent) is -1.08.
With TGCGTTTTGGAACCAAACCTGC, the sensor-assay potency score (higher = more potent) is -1.08.
TAAAGTGGTCGCAGTGCCGGGT showed a sensor-assay potency score (higher = more potent) of -0.418.
As to TAGTTTGTGAGGGGCTTCCGGA, the sensor-assay potency score (higher = more potent) is -1.17.
Turning to TTTCATGGTCCGGAGCTGGTGA, the sensor-assay potency score (higher = more potent) is -0.253.
On to TTACATTCACAGCACTTCAGGC, for which the sensor-assay potency score (higher = more potent) was -0.155.
TTAAAGTGGTCGCAGTGCCGGG came in with a sensor-assay potency score (higher = more potent) of -1.18.
On to TGTCACTACAGTGATAGTGGGA, for which the sensor-assay potency score (higher = more potent) was 0.281.

(Values after the OligoGym collection.)
Note: reference of the scale not given here.
